Among the data in ChEMBL document CHEMBL1961873, “Compounds: GSK PKIS; Assays: Nanosyn kinase panel” (2012) are inhibition values, retold here.

Test [1] deals with T1, Ephrin type-B receptor 2 (Homo sapiens) (UniProt P29323).
T1 sequence (whole entry): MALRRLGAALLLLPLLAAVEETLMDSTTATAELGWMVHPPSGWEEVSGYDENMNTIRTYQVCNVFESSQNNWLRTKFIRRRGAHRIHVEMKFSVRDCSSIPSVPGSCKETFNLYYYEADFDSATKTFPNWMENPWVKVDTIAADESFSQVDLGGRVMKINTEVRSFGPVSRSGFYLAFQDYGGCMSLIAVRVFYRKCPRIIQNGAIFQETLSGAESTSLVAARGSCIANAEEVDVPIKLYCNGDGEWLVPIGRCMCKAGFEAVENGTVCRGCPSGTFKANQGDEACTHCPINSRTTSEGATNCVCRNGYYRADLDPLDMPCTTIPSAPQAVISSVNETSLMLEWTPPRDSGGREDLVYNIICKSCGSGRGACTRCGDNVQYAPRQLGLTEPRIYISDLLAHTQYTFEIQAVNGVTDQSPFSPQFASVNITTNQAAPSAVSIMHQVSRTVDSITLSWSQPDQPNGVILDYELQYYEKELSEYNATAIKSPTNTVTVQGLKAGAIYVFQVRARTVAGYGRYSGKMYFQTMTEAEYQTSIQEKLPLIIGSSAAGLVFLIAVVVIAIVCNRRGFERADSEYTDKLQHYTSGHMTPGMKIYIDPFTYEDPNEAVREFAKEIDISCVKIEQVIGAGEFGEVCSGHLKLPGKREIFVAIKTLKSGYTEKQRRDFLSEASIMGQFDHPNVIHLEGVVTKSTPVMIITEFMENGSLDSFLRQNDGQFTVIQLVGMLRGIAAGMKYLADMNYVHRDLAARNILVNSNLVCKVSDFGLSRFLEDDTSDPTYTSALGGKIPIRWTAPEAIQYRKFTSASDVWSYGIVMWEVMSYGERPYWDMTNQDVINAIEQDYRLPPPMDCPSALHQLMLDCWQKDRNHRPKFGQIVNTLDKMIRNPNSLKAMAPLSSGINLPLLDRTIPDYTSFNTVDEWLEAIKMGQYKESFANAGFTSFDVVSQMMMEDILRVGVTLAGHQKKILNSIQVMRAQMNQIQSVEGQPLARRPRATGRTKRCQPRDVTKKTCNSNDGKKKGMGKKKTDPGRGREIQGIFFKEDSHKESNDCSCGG
The settings on record: at 1 µM.

Test [2] has as its target T2, Ephrin type-B receptor 3 (Homo sapiens) (UniProt P54753).
T2 sequence (whole entry): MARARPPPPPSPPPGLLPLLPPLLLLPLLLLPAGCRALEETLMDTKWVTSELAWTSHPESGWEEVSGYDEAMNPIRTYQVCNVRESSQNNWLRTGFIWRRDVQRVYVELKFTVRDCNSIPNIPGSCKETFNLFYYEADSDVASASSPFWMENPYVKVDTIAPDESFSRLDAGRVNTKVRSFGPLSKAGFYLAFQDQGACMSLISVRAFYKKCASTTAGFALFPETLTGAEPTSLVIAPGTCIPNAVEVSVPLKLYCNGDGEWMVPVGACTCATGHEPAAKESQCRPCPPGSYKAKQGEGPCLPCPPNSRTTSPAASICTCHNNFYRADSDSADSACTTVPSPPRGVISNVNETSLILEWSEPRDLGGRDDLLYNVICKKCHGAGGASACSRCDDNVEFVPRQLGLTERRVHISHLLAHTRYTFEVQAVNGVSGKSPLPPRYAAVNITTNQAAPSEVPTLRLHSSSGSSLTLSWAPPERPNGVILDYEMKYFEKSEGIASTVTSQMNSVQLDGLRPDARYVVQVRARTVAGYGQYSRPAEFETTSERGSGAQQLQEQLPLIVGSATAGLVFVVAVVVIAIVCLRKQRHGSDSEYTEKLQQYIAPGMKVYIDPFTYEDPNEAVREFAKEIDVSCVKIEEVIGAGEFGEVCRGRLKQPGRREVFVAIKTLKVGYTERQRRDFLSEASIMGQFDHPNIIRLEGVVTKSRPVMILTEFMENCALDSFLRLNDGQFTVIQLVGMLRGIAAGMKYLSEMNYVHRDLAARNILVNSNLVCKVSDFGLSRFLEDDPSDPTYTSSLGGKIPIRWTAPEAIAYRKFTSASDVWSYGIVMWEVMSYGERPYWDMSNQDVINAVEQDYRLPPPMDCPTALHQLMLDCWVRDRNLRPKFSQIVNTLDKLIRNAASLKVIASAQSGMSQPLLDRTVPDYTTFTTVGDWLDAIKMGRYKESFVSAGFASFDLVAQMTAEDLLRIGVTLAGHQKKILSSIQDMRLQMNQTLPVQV
The settings on record: at 0.1 µM.

In test [3] the target is T2, Ephrin type-B receptor 3 (Homo sapiens). The settings on record: at 1 µM.
The target of test [4] is T3, Ephrin type-B receptor 4 (Homo sapiens) (UniProt P54760).
T3 sequence (whole entry): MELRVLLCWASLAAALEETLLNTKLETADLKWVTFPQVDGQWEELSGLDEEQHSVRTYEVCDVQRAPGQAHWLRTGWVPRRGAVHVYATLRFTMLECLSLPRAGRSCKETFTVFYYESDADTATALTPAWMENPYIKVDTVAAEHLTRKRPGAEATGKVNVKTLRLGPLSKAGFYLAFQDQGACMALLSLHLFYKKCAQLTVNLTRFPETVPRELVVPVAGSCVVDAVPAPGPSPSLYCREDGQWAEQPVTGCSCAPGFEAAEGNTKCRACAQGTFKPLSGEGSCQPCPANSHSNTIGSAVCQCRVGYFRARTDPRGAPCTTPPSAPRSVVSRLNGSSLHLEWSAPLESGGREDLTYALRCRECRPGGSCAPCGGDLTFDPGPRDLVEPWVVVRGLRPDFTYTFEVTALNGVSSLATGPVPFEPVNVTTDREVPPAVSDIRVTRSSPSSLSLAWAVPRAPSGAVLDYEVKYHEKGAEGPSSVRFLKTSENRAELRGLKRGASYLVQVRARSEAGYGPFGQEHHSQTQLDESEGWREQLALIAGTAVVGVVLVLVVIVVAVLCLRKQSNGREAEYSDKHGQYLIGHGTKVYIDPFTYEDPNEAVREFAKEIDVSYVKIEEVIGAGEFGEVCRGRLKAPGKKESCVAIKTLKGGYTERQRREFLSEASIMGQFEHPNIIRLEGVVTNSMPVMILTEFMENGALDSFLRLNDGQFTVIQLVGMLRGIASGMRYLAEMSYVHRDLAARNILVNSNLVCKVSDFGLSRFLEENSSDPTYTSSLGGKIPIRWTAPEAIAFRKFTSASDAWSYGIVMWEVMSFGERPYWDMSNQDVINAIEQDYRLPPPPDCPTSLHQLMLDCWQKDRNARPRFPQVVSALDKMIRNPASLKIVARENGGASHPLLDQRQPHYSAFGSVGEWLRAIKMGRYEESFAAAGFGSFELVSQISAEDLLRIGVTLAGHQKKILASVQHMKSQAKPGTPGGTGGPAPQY
Particulars: at 0.1 µM.

Test [5] has as its target T3, Ephrin type-B receptor 4 (Homo sapiens). Particulars: at 1 µM.
For test [6], the target named is Receptor tyrosine-protein kinase erbB-2 (Homo sapiens) (UniProt P04626). The settings on record: at 0.1 µM.
Sequence of Receptor tyrosine-protein kinase erbB-2 (Homo sapiens) (P04626 whole entry): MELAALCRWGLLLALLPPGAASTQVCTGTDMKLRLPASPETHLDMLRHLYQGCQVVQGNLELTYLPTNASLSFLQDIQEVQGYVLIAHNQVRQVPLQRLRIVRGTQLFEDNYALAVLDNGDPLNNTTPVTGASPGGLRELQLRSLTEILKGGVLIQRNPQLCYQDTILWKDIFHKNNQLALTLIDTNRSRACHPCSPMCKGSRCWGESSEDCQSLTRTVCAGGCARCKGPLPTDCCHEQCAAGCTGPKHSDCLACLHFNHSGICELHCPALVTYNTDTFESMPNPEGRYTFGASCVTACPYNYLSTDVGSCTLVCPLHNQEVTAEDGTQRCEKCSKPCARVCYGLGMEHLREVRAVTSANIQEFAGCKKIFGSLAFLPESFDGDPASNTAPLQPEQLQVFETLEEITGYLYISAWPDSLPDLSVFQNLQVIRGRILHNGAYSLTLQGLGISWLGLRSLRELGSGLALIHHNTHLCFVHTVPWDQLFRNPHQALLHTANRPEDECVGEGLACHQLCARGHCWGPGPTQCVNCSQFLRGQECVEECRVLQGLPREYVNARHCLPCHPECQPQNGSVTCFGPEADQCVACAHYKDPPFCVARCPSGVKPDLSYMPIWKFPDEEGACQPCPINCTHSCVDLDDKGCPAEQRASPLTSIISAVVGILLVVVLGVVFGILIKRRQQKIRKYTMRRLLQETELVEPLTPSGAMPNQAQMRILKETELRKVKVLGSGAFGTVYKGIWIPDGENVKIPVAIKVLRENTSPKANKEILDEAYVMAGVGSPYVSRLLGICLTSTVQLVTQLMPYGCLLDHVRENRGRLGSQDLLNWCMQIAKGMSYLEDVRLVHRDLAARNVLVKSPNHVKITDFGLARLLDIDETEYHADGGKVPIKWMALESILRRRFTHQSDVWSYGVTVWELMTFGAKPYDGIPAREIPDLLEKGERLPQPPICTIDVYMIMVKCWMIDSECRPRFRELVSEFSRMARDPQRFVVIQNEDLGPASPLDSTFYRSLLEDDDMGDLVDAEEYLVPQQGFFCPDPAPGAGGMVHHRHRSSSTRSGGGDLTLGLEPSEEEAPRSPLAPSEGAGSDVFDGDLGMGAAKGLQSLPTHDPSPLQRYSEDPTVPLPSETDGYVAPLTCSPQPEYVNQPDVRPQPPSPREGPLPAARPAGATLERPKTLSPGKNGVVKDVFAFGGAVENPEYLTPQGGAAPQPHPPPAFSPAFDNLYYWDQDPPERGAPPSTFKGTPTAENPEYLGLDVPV
For test [7] the target is unchanged. Particulars: at 1 µM.
The target in test [8] is Tyrosine-protein kinase Fer (Homo sapiens) (UniProt P16591). Particulars: at 0.1 µM.
Test [9] has the same target. The settings on record: at 1 µM.
For test [10], the target named is Tyrosine-protein kinase Fes/Fps (Homo sapiens) (UniProt P07332). The settings on record: at 0.1 µM.
Sequence of Tyrosine-protein kinase Fes/Fps (Homo sapiens) (P07332 whole entry): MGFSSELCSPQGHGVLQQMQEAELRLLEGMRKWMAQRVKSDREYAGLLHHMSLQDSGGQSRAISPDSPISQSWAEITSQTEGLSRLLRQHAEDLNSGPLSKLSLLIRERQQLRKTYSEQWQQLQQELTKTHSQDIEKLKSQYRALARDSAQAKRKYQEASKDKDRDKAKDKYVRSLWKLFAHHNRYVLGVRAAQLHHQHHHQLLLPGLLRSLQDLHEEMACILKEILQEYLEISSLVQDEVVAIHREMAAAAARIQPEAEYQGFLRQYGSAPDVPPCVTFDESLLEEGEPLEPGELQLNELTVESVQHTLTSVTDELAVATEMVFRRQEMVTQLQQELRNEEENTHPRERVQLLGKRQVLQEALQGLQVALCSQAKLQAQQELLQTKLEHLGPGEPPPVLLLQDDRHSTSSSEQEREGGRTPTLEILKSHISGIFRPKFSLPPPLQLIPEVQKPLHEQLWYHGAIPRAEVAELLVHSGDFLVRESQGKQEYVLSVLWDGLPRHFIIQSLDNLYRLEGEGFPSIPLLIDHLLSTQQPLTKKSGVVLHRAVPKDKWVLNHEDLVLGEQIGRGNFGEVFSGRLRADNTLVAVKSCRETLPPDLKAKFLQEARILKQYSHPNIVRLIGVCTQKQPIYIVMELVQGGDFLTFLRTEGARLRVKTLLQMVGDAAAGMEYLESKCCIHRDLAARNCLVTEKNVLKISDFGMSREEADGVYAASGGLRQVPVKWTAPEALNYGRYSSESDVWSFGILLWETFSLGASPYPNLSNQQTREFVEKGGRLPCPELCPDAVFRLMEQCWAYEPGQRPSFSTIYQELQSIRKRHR
Test [11] has the same target. The settings on record: at 1 µM.
In test [12] the target is Fibroblast growth factor receptor 1 (Homo sapiens) (UniProt P11362). Particulars: at 0.1 µM.
Sequence of Fibroblast growth factor receptor 1 (Homo sapiens) (P11362 22-822 limits assumed): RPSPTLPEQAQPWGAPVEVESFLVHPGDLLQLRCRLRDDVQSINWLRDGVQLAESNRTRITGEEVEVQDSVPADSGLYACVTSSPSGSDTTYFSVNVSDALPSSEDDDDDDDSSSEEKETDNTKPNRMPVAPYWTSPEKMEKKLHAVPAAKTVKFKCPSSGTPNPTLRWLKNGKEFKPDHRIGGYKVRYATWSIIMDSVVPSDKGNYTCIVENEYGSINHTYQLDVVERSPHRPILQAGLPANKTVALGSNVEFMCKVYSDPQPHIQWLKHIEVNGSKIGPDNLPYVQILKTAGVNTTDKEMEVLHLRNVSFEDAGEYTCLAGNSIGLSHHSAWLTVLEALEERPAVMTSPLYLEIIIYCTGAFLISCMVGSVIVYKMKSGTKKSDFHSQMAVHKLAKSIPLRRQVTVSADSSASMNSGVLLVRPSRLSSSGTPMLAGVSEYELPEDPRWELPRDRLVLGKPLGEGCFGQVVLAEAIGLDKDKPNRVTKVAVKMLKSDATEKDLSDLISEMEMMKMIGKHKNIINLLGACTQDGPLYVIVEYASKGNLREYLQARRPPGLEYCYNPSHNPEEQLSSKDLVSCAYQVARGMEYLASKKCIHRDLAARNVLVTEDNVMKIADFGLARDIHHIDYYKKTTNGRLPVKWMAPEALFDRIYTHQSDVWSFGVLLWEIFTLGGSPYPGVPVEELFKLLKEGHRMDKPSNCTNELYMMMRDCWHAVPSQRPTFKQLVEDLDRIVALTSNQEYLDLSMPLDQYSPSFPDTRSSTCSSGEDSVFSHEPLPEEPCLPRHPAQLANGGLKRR
For test [13] the target is unchanged. Particulars: at 1 µM.
The target in test [14] is Fibroblast growth factor receptor 2 (Homo sapiens) (UniProt P21802). The settings on record: at 0.1 µM.
Test [15] shares this target. The settings on record: at 1 µM.
For test [16], the target named is Fibroblast growth factor receptor 3 (Homo sapiens) (UniProt P22607). Particulars: at 0.1 µM.
For test [17] the target is unchanged. Particulars: at 1 µM.
The target in test [18] is Fibroblast growth factor receptor 4 (Homo sapiens) (UniProt P22455). Particulars: at 0.1 µM.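 Also: values are mean percent inhibition of FGFR4.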
Sequence of Fibroblast growth factor receptor 4 (Homo sapiens) (P22455 22-802 limits assumed): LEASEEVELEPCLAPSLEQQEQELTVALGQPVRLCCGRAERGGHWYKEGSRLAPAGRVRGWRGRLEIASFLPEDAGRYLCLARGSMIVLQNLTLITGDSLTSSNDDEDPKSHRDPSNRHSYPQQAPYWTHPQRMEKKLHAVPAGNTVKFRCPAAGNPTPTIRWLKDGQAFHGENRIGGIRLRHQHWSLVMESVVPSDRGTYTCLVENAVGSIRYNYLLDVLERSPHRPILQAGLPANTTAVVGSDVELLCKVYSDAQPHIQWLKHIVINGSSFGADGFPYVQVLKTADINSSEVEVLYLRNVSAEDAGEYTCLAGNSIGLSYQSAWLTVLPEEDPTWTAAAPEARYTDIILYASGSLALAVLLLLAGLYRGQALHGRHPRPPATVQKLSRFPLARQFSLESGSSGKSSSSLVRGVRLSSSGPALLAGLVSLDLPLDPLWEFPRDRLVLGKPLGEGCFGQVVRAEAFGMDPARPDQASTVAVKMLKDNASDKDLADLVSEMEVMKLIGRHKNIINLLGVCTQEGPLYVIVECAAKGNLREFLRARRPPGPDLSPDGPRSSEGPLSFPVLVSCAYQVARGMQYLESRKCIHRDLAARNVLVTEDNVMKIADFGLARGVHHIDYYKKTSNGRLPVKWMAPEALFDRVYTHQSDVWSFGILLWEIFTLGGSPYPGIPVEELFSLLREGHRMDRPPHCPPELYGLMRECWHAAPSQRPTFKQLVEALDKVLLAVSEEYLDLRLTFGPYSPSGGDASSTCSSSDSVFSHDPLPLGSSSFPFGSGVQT
Test [19] addresses Receptor tyrosine-protein kinase erbB-4 (Homo sapiens) (UniProt Q15303). The settings on record: at 0.1 µM.
Test [20] shares this target. Particulars: at 1 µM.

One may read the inhibition as the drop in the measured response relative to a control, in per cent.

Sequence of Receptor tyrosine-protein kinase erbB-4 (Homo sapiens) (Q15303 whole entry): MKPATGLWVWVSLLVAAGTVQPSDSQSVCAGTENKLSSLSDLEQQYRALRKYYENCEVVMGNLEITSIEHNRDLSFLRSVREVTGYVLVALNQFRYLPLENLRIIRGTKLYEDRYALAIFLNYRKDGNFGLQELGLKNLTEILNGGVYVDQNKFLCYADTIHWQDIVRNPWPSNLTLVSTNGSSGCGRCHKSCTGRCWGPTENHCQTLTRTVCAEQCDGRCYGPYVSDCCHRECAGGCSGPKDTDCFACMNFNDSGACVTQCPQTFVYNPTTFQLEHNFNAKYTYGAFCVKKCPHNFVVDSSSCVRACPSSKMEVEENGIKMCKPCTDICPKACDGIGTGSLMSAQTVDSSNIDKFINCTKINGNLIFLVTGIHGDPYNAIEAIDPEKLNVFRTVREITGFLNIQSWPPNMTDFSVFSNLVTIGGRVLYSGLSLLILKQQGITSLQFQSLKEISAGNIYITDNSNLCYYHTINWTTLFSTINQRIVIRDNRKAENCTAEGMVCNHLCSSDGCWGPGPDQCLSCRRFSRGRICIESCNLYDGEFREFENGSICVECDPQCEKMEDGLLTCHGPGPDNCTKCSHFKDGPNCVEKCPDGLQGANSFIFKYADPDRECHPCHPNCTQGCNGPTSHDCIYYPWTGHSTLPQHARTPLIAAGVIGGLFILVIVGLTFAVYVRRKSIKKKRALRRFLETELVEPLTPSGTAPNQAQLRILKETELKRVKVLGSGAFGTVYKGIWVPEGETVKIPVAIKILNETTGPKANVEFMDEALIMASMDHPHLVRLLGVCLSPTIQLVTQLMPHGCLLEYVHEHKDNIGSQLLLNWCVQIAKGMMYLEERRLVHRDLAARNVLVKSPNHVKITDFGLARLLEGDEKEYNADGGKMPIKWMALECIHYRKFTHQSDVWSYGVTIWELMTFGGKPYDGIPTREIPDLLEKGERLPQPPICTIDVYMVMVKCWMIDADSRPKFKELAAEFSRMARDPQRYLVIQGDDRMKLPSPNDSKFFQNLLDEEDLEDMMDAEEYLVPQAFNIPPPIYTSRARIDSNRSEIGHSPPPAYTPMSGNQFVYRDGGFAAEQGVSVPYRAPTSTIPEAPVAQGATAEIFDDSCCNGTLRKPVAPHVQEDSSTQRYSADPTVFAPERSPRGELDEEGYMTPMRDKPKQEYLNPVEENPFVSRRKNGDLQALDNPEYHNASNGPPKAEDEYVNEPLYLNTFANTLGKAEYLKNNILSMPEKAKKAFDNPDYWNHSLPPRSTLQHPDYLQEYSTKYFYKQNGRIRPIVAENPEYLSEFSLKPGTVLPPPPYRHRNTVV

Take `Cc1ccc(C(=O)NC(C)C)cc1-c1ccc(C(=O)NCC2CC2)cc1`: the inhibition in test [1] is 0.35%; in [2] it was -7.05%; in [3] it was -4.82%; in test [4] it was -0.32%; in test [5], -2.91%; in test [6], -5.52%. Moreover, the inhibition is -4.79% in test [7]; -1.9% in [8]; -1.61% in test [9]; -2.77% in [10]; -3% in test [11]; -5.37% in [12]. Further, the inhibition in [13] was -2.8%; in test [14], -4.22%; in test [15], -3.57%; in [16], -4.95%; in test [17] it was -3.57%; in test [18], 1.18%.

As to `N#Cc1ccc(Oc2nccc(-c3c(-c4ccc(F)cc4)ncn3C3CCNCC3)n2)cc1`, the inhibition in test [1] is 10.3%; in test [2], 5.17%; in test [3], 5.31%; in [4] it was -0.34%; in test [5] it was 2.48%; in [6], 4.34%. Also, the inhibition in test [7] was 2.33%; in [19], 9.54%; in test [20], 11.9%; in test [8], 3.43%; in test [9], 4.07%; in test [10], 4.54%. Besides, the inhibition in [11] was 4.03%; in test [12] it was -0.69%; in [13], 5.45%; in [14], 3.13%; in test [15], 6.84%; in [16], 3.14%. The inhibition in test [17] stood at 5.22%; in test [18] it was 0.73%.

As for `CN(C)CCOc1ccc(-c2cc(-c3ccc4c(c3)CCC4=NO)c(-c3ccncc3)o2)cc1`, the inhibition was 6.81% in test [1]; -0.49% in [2]; 5.63% in [3]; 0.06% in [4]; 1.37% in [5]; 3.66% in test [6]. Besides, the inhibition was 5.12% in test [7]; 1.69% in test [19]; 13% in test [20]; -1.17% in test [8]; -0.96% in [9]; 0.22% in test [10]. Also, the inhibition is -1.71% in test [11]; -4.37% in [12]; -0.28% in [13]; -2.17% in [14]; -0.7% in test [15]; -1.69% in test [16]. In addition, the inhibition in test [17] was -0.19%; in test [18], 1.99%.

For `C#Cc1cccc(Nc2ncnc3ccc(OCCCCNCCS(C)(=O)=O)cc23)c1`, the inhibition was 19.4% in [1]; 4.21% in test [2]; 0.73% in test [3]; 1.68% in test [4]; -1.52% in test [5]; 6.37% in test [6]. Further, the inhibition in [7] stood at 29.9%; in test [19] it was 24.8%; in test [20], 63.8%; in test [8], 2.76%; in [9], 3.37%; in test [10], 2.69%. Moreover, the inhibition in test [11] amounted to 6.01%; in [12] it was 0.37%; in [13] it was 0.98%; in test [14], 1.4%; in test [15], 2.36%; in [16] it was 5.79%. The figures for the inhibition in test [17] and in [18] were 3.33% and -4.44%, respectively.

`CS(=O)(=O)CCNCc1cc(-c2cc3c(Nc4ccc(OCc5cccc(F)c5)c(Cl)c4)ncnc3s2)cs1`: the inhibition in test [1] was 7.92%; in test [2], 0.62%; in test [3], 4.6%; in [4], -0.19%; in test [5], 2.96%; in test [6], 3.61%. Further, the inhibition stood at 60.2% in [7]; 22.7% in [19]; 76.7% in test [20]; 2.65% in test [8]; 7.65% in test [9]; 4.73% in [10]. Moreover, the inhibition is 5.27% in test [11]; 5.5% in test [12]; 3.17% in test [13]; 7.79% in [14]; 8.79% in [15]; 6% in [16]. Besides, the inhibition in test [17] turned out to be 6.34%; in test [18] it was 5.68%.

Regarding `CS(=O)(=O)CCNCc1ccc(-c2ccc3ncnc(Nc4ccc(OCc5ccccc5)c(Br)c4)c3c2)o1`, the inhibition in test [1] was 6.61%; in test [2] it was -1.4%; in [3], -0.23%; in [4] it was -1.9%; in [5], -0.22%; in test [6] it was 10.8%. In addition, the inhibition in [7] was determined as 73.5%; in [19], 42.6%; in [20] it was 79.8%; in test [8], 2.74%; in test [9], 4.54%; in test [10], 2.7%. For the same compound, the inhibition is 1.88% in test [11]; -3.67% in [12]; 4.36% in test [13]; 1.07% in [14]; 4.45% in test [15]; 0.3% in [16]. Besides, the inhibition in [17] is 1.62%; in test [18] it was -4.71%.

Regarding `CN1CCN(CCCNc2nc3ccc(Oc4ccc(NC(=O)Nc5cc(C(F)(F)F)ccc5F)cc4)cc3[nH]2)CC1`, the inhibition in test [1] was 58.8%; in test [2], -3.09%; in test [3], -6.41%; in test [4], -1.44%; in test [5] it was 16.4%; in test [6], -2.7%. Besides, the inhibition in [7] was -2.07%; in [19] it was 3.38%; in test [20], 2.56%; in test [8], 3.88%; in test [9] it was 3.71%; in test [10], 1.57%. For the same compound, the inhibition in [11] was 1.53%; in test [12] it was -4.14%; in test [13], 0.63%; in test [14], -1.49%; in [15], 1.51%; in [16], -0.95%. For the same compound, the inhibition in test [17] is -0.55%; in test [18] it was -2.64%.
